According to PubChem BioAssay (EPA / NIEHS):
Inconclusive results are not listed. Active and inactive are the calls of the source. The calls were made as follows: active = hit-call score of the fitted dose curve at least 0.9, where 1 is the maximum; inconclusive = response in the unintended direction; inactive = score below 0.9.

biological target: human RAR-related Orphan Receptor beta (RORb), RORB (gene 6096) (UniProt Q92753); experiment: ATG_RORb_TRANS: Attagene TRANS-FACTORIAL HepG2 Assay for human RAR-related Orphan Receptor beta (RORb) (AID 2283010)
Method: ATG_TRANS is a cell-based, multiplexed-readout assay that uses HepG2, a human liver cell line, with measurements taken at 24 hours after chemical dosing in a 24-well plate.ATG_RORb_TRANS is one of 30 assay component(s) measured or calculated from the ATG_TRANS assay. It is designed to make measurements of mRNA induction, a form of inducible reporter, as detected with fluorescence intensity signals by Reverse transcription polymerase chain reaction (RT-PCR) and Capillary electrophoresis technology.Data from the assay component ATG_RORb_TRANS was analyzed into 1 assay endpoint. This assay endpoint, ATG_RORb_TRANS, was analyzed in the positive analysis fitting direction relative to DMSO as the negative control and baseline of activity. Using a type of inducible reporter, measures of mRNA for gain-of-signal activity can be used to understand the reporter gene at the transcription factor-level as they relate to the gene RORB. Furthermore, this assay endpoint can be referred to as a primary readout, because this assay has produced multiple assay endpoints where this one serves a reporter gene function. To generalize the intended target to other relatable targets, this assay endpoint is annotated to the nuclear receptor intended target family, where the subfamily is orphan.
Human liver HepG2 cells are transiently transfected with multiple reporter transcription units (MRTUs) in 6-well plates using FuGene 6 reagent (Roche; 3 ml FuGene/1 mg DNA). The MRTU constructs are regulated by a cis-regulating element (promoter). […] A major difference between the CIS and TRANS system is that in CIS activities of endogenous TFs are measured, whereas the TRANS assay evaluates changes in activities of exogenous, chimeric NR-Gal4 proteins. […] At the end of 24 hour incubation, total RNA was isolated using TriZol reagent (Invitrogen). The isolated RNA is then reverse-transcribed using oligo(dT) primer and Mo-MLV reverse transcriptase (Invitrogen) with DNAse I (Ambion) treatment for 30 min. The one-tenth of the produced cDNA was amplified by PCR using Taq DNA polymerase (Invitrogen) and two reporter sequence-specific primers. The PCR products were fluorescently labeled by primer extension with 6-arboxyfluorescein (6-FAM) 5'-labeled reporter sequence-specific primer (2 min at 95 C, 20 s at 68 C and 10 min at 72 C) and these products were digested with 5U of HpaI (New England Biolabs) for 2h at 37 C. The fragments were purified using Qiaquick PCR columns (Qiagen), analyzed on an ABI 3130xL genetic analyzer (Applied Biosystems) with peak positions identified by using a set of X-rhodamine (ROX)-labeled MapMarker1000 molecular weight standards (BioVentures). The raw capillary electrophoresis data was processed using Attagraph software (Attagene).

human RAR-related Orphan Receptor beta (RORb), RORB (gene 6096), sequence (Q92753 whole entry, looked up): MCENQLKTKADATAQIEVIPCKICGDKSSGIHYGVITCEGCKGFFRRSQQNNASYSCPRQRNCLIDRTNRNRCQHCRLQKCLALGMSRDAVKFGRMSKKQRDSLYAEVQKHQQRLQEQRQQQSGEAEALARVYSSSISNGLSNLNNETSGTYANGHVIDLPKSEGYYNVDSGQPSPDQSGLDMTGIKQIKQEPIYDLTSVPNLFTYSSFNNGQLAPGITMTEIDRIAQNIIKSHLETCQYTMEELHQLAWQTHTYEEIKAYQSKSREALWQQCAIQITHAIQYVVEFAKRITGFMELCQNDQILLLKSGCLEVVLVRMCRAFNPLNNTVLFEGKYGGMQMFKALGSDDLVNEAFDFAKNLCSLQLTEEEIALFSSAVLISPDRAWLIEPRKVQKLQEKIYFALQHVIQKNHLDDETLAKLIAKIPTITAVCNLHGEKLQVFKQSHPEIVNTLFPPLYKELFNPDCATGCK

SMILES	outcome
CC(CCO)CC(C)(C)C (stereo not given)	inactive
N=C1N=C(N)c2ccccc21	inactive
COc1ccccc1NC(=O)CC(C)=O	inactive
NC(=O)c1c(Cl)cccc1Cl	inactive
CC(=O)c1ccc2ccccc2c1	inactive
Cc1ccc(C(C)(C)O)cc1	inactive
CN(C)C	inactive
CNC(=C[N+](=O)[O-])NCCSCc1ccc(CN(C)C)o1	inactive
CCCCCC#CC(=O)OC	inactive
Nc1ccc(N)c([N+](=O)[O-])c1	inactive
CC(=O)CC(=O)N(C)C	inactive
O=S1(=O)CC(Cl)(Cl)C(Cl)(Cl)C1	inactive
O=C(OCc1ccccc1)c1ccccc1O	inactive
CCCOC(=O)CC	inactive
C=C(C)C(N)=O	inactive
Cc1cccc(O)c1	inactive
CC(O)CN (stereo not given)	inactive
CC(C)(C)c1cc(CCC(=O)OCCSCCOC(=O)CCc2cc(C(C)(C)C)c(O)c(C(C)(C)C)c2)cc(C(C)(C)C)c1O	inactive
CC(C)(O)CCc1ccccc1	inactive

SMILES	outcome
CCC(C)(CCCC(C)C)OC(C)=O (stereo not given)	inactive
O=S1(=O)CC=CC1	inactive
O=C(O)CS	inactive
CC(=O)OC(C)(C)C1CC=C(C)CC1 (stereo not given)	inactive
CCCCCCCCOC(=O)c1ccc(O)cc1	inactive
C[C@H](CCC(=O)O)[C@H]1CC[C@H]2[C@@H]3CC[C@@H]4C[C@H](O)CC[C@]4(C)[C@H]3CC[C@]12C	inactive
CC(=O)CCc1ccc(O)cc1	inactive
NS(=O)(=O)c1cc(C(=O)O)c(NCc2ccco2)cc1Cl	inactive
CC(C)C(=O)c1ccccc1	inactive
COc1cc(OC)c2ccc(=O)oc2c1	inactive
CC1=CC[C@@H]2C[C@H]1C2(C)C	inactive
O=C(C=Cc1ccccc1)OCCCc1ccccc1	inactive
CCOC(=O)CCCCCCCCC(=O)OCC	inactive
FC(F)(F)c1ccc(Cl)c(Cl)c1	inactive
CCCCOCCOCCO	inactive
NNC(=O)OCc1ccccc1	inactive
c1ccc(Cc2ccccc2)cc1	inactive
N#CCCNCCC#N	inactive
CCCCCCCCCCCCS	inactive
CC(=O)OCC=C(C)CCC=C(C)CCC=C(C)C	inactive
